Experimental data from PubChem BioAssay (Tox21).
Values joined by “and” are separate entries in the source; they are usually repeats but may differ in a detail not shown here. Equal entries are not always repeated. Records with an inconclusive call do not appear. Entries that show only a call come without a potency. Where a structure was tested more than once in an assay, its records may differ in their call. Active and inactive are the calls of the source. Unless noted, calls follow the shape of the dose curve; as a rule, active = well fitted curve in the direction sought with a large enough effect in the repeat runs; inconclusive = weak or mixed curves; inactive = no such curve, though single readings can be large; an effect the other way counts as inactive or inconclusive.

Experiments:
[1] = qHTS assay to identify aromatase inhibitors - cell viability counter screen (AID 743084);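 also: cells stimulated with testosterone during compound exposure; nearly all actives have a fitted effect of over 55% in size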; also: potency is read from the fitted curve at half-maximal effect
[2] = biological target: Aryl hydrocarbon receptor (Homo sapiens) (UniProt P35869); test: qHTS assay to identify small molecule that activate the aryl hydrocarbon receptor (AhR) signaling pathway (AID 743085); also: nearly all actives have a fitted effect of over 15% in size; also: potency is read from the fitted curve at half-maximal effect;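 as to activation: HG2L7.5c1 human HepG2 liver cells with stably integrated DRE-driven firefly reporter; series mostly up to about 70 µM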
Aryl hydrocarbon receptor (Homo sapiens), sequence (P35869 whole entry, looked up): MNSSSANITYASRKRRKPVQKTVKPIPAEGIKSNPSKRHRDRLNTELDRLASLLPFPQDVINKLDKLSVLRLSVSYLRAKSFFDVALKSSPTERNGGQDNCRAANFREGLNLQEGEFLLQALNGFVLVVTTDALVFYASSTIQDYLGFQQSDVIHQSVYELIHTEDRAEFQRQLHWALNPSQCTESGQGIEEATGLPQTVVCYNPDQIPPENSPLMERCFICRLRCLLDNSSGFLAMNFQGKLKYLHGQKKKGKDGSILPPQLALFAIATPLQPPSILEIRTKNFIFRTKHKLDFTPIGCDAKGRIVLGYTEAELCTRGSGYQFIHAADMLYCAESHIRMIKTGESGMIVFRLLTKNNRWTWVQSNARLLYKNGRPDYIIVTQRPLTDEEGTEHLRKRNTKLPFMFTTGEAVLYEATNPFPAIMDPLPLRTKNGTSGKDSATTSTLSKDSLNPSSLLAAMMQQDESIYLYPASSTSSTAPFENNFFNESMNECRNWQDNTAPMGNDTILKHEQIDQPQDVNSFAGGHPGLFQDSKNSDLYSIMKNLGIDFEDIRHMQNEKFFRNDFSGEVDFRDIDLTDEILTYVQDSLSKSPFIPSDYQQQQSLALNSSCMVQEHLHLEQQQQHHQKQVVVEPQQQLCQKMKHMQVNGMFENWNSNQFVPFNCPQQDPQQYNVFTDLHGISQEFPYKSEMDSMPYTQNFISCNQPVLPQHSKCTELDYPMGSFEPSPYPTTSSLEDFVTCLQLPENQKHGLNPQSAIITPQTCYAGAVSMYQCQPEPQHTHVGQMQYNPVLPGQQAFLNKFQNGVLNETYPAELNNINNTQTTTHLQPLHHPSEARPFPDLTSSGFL
In short: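 Compounds were tested in HepG2 hepatocellular carcinoma cells harbouring a stably integrated luciferase gene under control of 20 DREs. Increased reporter signal after 24 h treatment at 37C was taken as AhR activation.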

[3] = qHTS assay to identify small molecule that activate the aryl hydrocarbon receptor (AhR) signaling pathway - cell viability counter screen (AID 743086);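 also: HepG2 liver cells carrying the AhR DRE luciferase reporter; series mostly up to about 70 µM; nearly all actives have a fitted effect of over 45% in size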
In short: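 HepG2-AhR-luc (HG2L7.5c1) cells, 4000/well, were preincubated 5 h at 37C, exposed to compound in qHTS format for 24 hr at 37C, then given CellTiter-Fluor for 30 min; viability was read as fluorescence in the reporter wells.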

[4] = biological target: Peroxisome proliferator-activated receptor gamma (Homo sapiens) (UniProt P37231); test: qHTS assay to identify small molecule antagonists of the peroxisome proliferator-activated receptor gamma (PPARg) signaling pathway (AID 743191; calls by dose curve; also: nearly all actives have a fitted effect of over 30% in size; also: potency is read from the fitted curve at half-maximal effect)
Peroxisome proliferator-activated receptor gamma (Homo sapiens), sequence (P37231 whole entry, looked up): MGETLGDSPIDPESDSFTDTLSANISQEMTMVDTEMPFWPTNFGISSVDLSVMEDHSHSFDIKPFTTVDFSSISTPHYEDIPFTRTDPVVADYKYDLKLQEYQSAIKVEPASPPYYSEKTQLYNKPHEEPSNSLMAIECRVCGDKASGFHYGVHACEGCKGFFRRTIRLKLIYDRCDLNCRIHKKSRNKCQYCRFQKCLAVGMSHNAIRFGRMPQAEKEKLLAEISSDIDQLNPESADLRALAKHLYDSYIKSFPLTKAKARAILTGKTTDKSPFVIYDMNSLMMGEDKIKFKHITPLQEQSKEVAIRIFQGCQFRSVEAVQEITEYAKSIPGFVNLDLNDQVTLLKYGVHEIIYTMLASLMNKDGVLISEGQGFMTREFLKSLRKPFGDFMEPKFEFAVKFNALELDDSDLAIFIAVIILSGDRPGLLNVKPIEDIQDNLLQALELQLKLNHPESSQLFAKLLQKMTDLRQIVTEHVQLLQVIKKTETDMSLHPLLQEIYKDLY
In short: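 GeneBLAzer PPARg UAS-bla HEK293H cells carrying a UAS-driven beta-lactamase reporter were plated at 3000 cells/well, preincubated 5 h at 37C, then given compound for 17 h at 37C; LiveBLAzer B/G FRET substrate was read after 1 h at room temperature.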

[5] = qHTS assay to identify small molecule antagonists of the peroxisome proliferator-activated receptor gamma (PPARg) signaling pathway - cell viability counter screen (AID 743194); conditions: Potency: co-treated with 50 nM rosiglitazone unless noted; also: nearly all actives have a fitted effect of over 55% in size; also: potency is read from the fitted curve at half-maximal effect
In short: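 PPARg-UAS-bla HEK293H cells were plated, rested 5 h at 37 C, then treated with compounds plus rosiglitazone (50 nM final) for 17 h at 37 C; viability was then read by CellTiter-Glo luminescence after 30 min at room temperature.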

[6] = qHTS assay for small molecule agonists of the antioxidant response element (ARE) signaling pathway (AID 743202; active = well fitted activation curve with a large enough effect in the signal ratio in the repeat runs, not every such curve was filed as active; the % refers to the signal ratio; also: potency is read from the fitted curve at half-maximal effect)
In short: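 Steps: seed ARE-bla HepG2 cells (2,000/well); incubate 5 h at 37 C; add compounds by pin tool; incubate 16 h at 37 C; add FRET substrate; read fluorescence after 2 h at RT.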

[7] = qHTS assay for small molecule agonists of the antioxidant response element (ARE) signaling pathway - cell viability counter screen (AID 743203; calls by dose curve; also: nearly all actives have a fitted effect of over 55% in size; also: potency is read from the fitted curve at half-maximal effect)
In short: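 Luminescence read-out (CellTiter-Glo, 30 min at room temperature) measured cell viability in the same wells as the ARE beta-lactamase reporter. HepG2 ARE-bla cells were treated with compounds for 16 hrs at 37C/5% CO2.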

[8] = qHTS assay for small molecule activators of the heat shock response signaling pathway - cell viability counter screen (AID 743209); also: nearly all actives have a fitted effect of over 50% in size
In short: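 HSE-bla HeLa; 1500 cells/well; overnight 37 C, 5% CO2; compound 5 h 37 C; LiveBLAzer B/G substrate 2.5 h RT; CellTiter-Glo 30 min RT; luminescence.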

[9] = qHTS assay for small molecule activators of the heat shock response signaling pathway (AID 743210; active = well fitted activation curve with a large enough effect in the signal ratio in the repeat runs, with a control signal flat, not every such curve was filed as active; the % refers to the signal ratio; also: potency is read from the fitted curve at half-maximal effect;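 as to activation: HeLa cells with beta-lactamase reporter driven by heat shock elements; series mostly up to about 63 µM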)
In short: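 Activation of heat shock element-controlled beta-lactamase expression is measured in HeLa cells by LiveBLAzer FRET fluorescence, with compound exposure lasting 5 h at 37 C and substrate loading 2.5 h at room temperature.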

[10] = biological target: Peroxisome proliferator-activated receptor gamma (Homo sapiens) (UniProt P37231); test: qHTS assay to identify small molecule agonists of the peroxisome proliferator-activated receptor gamma (PPARg) signaling pathway (AID 743094; active = well fitted activation curve with a large enough effect in the signal ratio in the repeat runs, not every such curve was filed as active; the % refers to the signal ratio; also: potency is read from the fitted curve at half-maximal effect)
In short: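 HEK293H PPARg-bla cells, 5 h settle at 37C/5% CO2; compound (DMSO) 17 h, 37C; B/G FRET substrate 1 h RT; fluorescence intensity read-out. qHTS format.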

Structure (SMILES)	Potency [1]	Potency [2]	Potency [3]	Potency [4]	Potency [5]	Potency [6]	Potency [7]	Potency [8]	Potency [9]	Potency [10]
C=C(CC(=O)O)C(=O)O	inactive	inactive	inactive	inactive	inactive	inactive	inactive	inactive	inactive	–
Cc1ccc([N+](=O)[O-])cc1N	inactive	61 µM (active)	inactive	inactive	inactive	inactive	inactive	inactive	inactive	–
C=CC(C)(C)C	inactive	inactive	inactive	–	–	inactive	inactive	inactive	inactive	inactive
CC(COCC(C)OC(=O)c1ccccc1)OC(=O)c1ccccc1 (configuration not stated)	inactive	inactive	inactive	inactive	inactive	inactive	inactive	inactive	inactive	–
CCCCCC(C)=O	inactive	inactive	inactive	inactive	inactive	inactive	inactive	inactive	inactive	–
O=C(c1ccccc1)c1ccc(O)c(O)c1O	inactive	inactive	inactive	–	inactive	–	inactive	inactive	inactive	inactive
CCCCCCCCO	inactive	inactive	inactive	inactive	inactive	inactive	inactive	inactive	inactive	–
COCN(COC)c1nc(N(COC)COC)nc(N(COC)COC)n1	inactive	inactive	inactive	inactive	inactive	inactive	inactive	inactive	inactive	–
OB(O)O	inactive	inactive	inactive	inactive	–	inactive	inactive	inactive	inactive	–
Nc1cccc(N)n1	inactive	52.6 µM (active) and 61.1 µM (active)	inactive	inactive	inactive	–	inactive	inactive	inactive	–
CC(C)=CCC/C(C)=C/C=O	inactive	inactive	inactive	inactive	inactive	inactive	inactive	inactive	inactive	–
CC(=O)OCCC(C)C	inactive	inactive	inactive	inactive	inactive	–	inactive	inactive	inactive	–
CCCCCCCC(=O)O	inactive	inactive	inactive	–	inactive	inactive	inactive	inactive	inactive	inactive
c1cnc2c(c1)ccc1cccnc12	5.5 µM (active)	55 µM (active) and 54.5 µM (active) and inactive	inactive	1.56 µM (active)	1.23 µM (active)	–	5.45 µM (active)	inactive	–	–
CCCCC(=O)O	inactive	inactive	inactive	inactive	inactive	–	inactive	inactive	inactive	–
Cc1cc(CC(=O)O)n(C)c1C(=O)c1ccc(Cl)cc1	inactive	inactive	inactive	inactive	inactive	inactive	inactive	inactive	inactive	–
COC(=O)CCCCC(=O)OC	inactive	inactive	inactive	inactive	inactive	–	inactive	inactive	inactive	–
CC(CN1c2ccccc2Sc2ccccc21)N(C)C (configuration not stated)	inactive	inactive	inactive	–	–	inactive	68.6 µM (active) and inactive	inactive	inactive	inactive
COc1ccc(N)c(OC)c1	inactive	inactive	inactive	inactive	inactive	inactive	inactive	inactive	inactive	–
COc1ccc([C@@H]2CC(=O)c3c(O)cc(O[C@@H]4O[C@H](CO[C@@H]5O[C@@H](C)[C@H](O)[C@@H](O)[C@H]5O)[C@@H](O)[C@H](O)[C@H]4O)cc3O2)cc1OC	inactive	inactive	inactive	inactive	inactive	inactive	inactive	inactive	inactive	–
COC(=O)OC	inactive	inactive	inactive	inactive	inactive	–	inactive	inactive	inactive	–

Structure (SMILES)	Potency [1]	Potency [2]	Potency [3]	Potency [4]	Potency [5]	Potency [6]	Potency [7]	Potency [8]	Potency [9]	Potency [10]
CC(C=O)Cc1ccc(C(C)(C)C)cc1 (configuration not stated)	inactive	inactive	inactive	inactive	inactive	–	inactive	inactive	inactive	–
O=C1C(N(CO)C(=O)NCO)N(CO)C(=O)N1CO (configuration not stated)	inactive	inactive	inactive	–	inactive	–	inactive	inactive	inactive	inactive
O=c1c(O)c(-c2ccc(O)c(O)c2)oc2cc(O)cc(O)c12	inactive	61.2 µM (active) and 54.9 µM (active) and 61.1 µM (active)	inactive	inactive	inactive	–	inactive	inactive	–	–
CCCCCCCCCCCCCC(=O)O	inactive	inactive	inactive	–	inactive	–	inactive	inactive	–	–
CN1Cc2c(N)cccc2C(c2ccccc2)C1 (configuration not stated)	–	inactive	inactive	–	inactive	inactive	inactive	inactive	inactive	–
COc1ccc2cc3[n+](cc2c1OC)CCc1cc2c(cc1-3)OCO2	inactive and 48.9 µM (active)	–	inactive	–	inactive	2.45 µM (active) and 5.96 µM (active)	inactive	inactive	inactive	–
CC(=O)OC[C@H]1O[C@@](COC(C)=O)(O[C@H]2O[C@H](COC(C)=O)[C@@H](OC(C)=O)[C@H](OC(C)=O)[C@H]2OC(C)=O)[C@@H](OC(C)=O)[C@@H]1OC(C)=O	inactive	inactive	inactive	–	inactive	inactive	inactive	inactive	inactive	–
NC1CCCCC1N (configuration not stated)	inactive	inactive	inactive	–	inactive	inactive	inactive	inactive	inactive	–
O=C(NCC1CCCCN1)c1cc(OCC(F)(F)F)ccc1OCC(F)(F)F (configuration not stated)	–	–	inactive	–	inactive	inactive	inactive	inactive	–	–
O=[N+]([O-])c1ccccc1C(F)(F)F	inactive	–	inactive	inactive	inactive	–	inactive	inactive	inactive	–
COC(=O)/C=C\C(=O)OC	–	–	inactive	–	inactive	–	inactive	inactive	inactive	–
Brc1ccc(Oc2ccc(Br)cc2)cc1	–	–	inactive	–	inactive	inactive	inactive	inactive	inactive	–
Nc1nc(N)c2nc(-c3ccccc3)c(N)nc2n1	–	–	inactive	–	inactive	–	27.6 µM (active) and 17.2 µM (active)	inactive	37.1 µM (active) and 29.7 µM (active) and 26.6 µM (active)	23.9 µM (active)
Cc1cc(C)cc(O)c1	inactive	inactive	inactive	–	inactive	inactive	inactive	inactive	inactive	–
CC(=O)OCc1ccc2c(c1)OCO2	inactive	inactive	inactive	–	inactive	–	inactive	inactive	inactive	–
CS(=O)(=O)c1ccc(Cl)cc1	inactive	inactive	inactive	–	inactive	inactive	inactive	inactive	inactive	–
OCCOCCOCCOCCOCCO	inactive	–	inactive	–	inactive	–	inactive	inactive	inactive	–
Cc1ccc(C)c(S(=O)(=O)O)c1	inactive	inactive	inactive	–	inactive	–	inactive	inactive	inactive	–
CC[N+](CC)(CC(=O)Nc1c(C)cccc1C)Cc1ccccc1	inactive	–	inactive	inactive	inactive	–	inactive	inactive	–	inactive
CCOC(=O)c1ccc(O)cc1	inactive	inactive	inactive	–	inactive	–	inactive	inactive	inactive	–
CCN(CC)CCNC(=O)c1ccc(N)cc1	inactive	inactive	inactive	–	inactive	inactive	inactive	inactive	inactive	–

Structure (SMILES)	Potency [1]	Potency [2]	Potency [3]	Potency [4]	Potency [5]	Potency [6]	Potency [7]	Potency [8]	Potency [9]	Potency [10]
N[C@@H](Cc1cc(I)c(Oc2ccc(O)c(I)c2)c(I)c1)C(=O)O	inactive	–	inactive	–	inactive	–	inactive	inactive	inactive	–
CCCCCCCCC(=O)O	inactive	inactive	inactive	–	inactive	inactive	inactive	inactive	inactive	–
CC(C)(CO)CO	inactive	inactive	inactive	–	inactive	inactive	inactive	inactive	inactive	–
Clc1cccc(Cl)c1NC1=NCCN1	inactive	inactive	inactive	–	inactive	inactive	inactive	inactive	inactive	–
CO[Si](CCCNCCN)(OC)OC	inactive	–	inactive	inactive	inactive	inactive	inactive	inactive	inactive	–
CCc1cccc(CC)c1N	inactive	inactive	inactive	–	inactive	–	inactive	inactive	inactive	–
O=c1n(CCCN2CCN(c3cccc(Cl)c3)CC2)nc2ccccn12	inactive	inactive	inactive	–	inactive	–	inactive	inactive	inactive	–
CCn1cc(C(=O)O)c(=O)c2cc3c(cc21)OCO3	inactive	inactive	inactive	–	inactive	–	inactive	inactive	inactive	–
CCCCCCC(=O)O	inactive	inactive	inactive	–	inactive	inactive	inactive	inactive	inactive	–
NCCNCCNCCN	–	–	inactive	–	inactive	inactive	inactive	inactive	–	–
COc1c2ccoc2cc2oc(=O)ccc12	inactive	–	inactive	inactive	inactive	inactive	inactive	inactive	inactive	inactive
COc1ccccc1[N+](=O)[O-]	inactive	inactive	inactive	–	inactive	inactive	inactive	inactive	inactive	–
CC(=O)c1nccs1	inactive	–	inactive	inactive	inactive	inactive	inactive	inactive	inactive	–
Nc1cccc(C(F)(F)F)c1	inactive	inactive	inactive	–	inactive	–	inactive	inactive	inactive	–
CC/C(C)=N/O	–	–	inactive	–	inactive	inactive	inactive	inactive	inactive	–
CC(C)(C)NC[C@H](O)COc1nsnc1N1CCOCC1	inactive	inactive	inactive	–	inactive	inactive	inactive	inactive	inactive	–
C=C(C)CC(C)(C)C	–	–	inactive	–	inactive	inactive	inactive	inactive	inactive	–
CC(=O)CC(=O)N(C)C	inactive	–	inactive	–	inactive	inactive	inactive	inactive	inactive	–
O=C(O)Cc1c[nH]c2ccccc12	–	–	inactive	–	inactive	inactive	inactive	inactive	inactive	–
CCOC(=O)CC(=O)OCC	–	–	inactive	–	inactive	inactive	inactive	inactive	inactive	–
